The values below come from PubChem BioAssay AID504339 (National Center for Advancing Translational Sciences (NCATS), 2011).

Molecules are shown by their SMILES. The whole screen tested about 390,000 compounds, of which about 17,000 (4.4%) were called active. Inconclusive results (about 8%) are left out. The list comes from a sample in which actives are over-represented; it also holds similar structures and randomly drawn compounds. Values without a mark were called inactive. Calls follow the shape of the dose curve; as a rule, active = well fitted inhibition curve with a large enough effect; inconclusive = small, poorly fitted or top-dose-only effect; inactive = no such curve, though single readings can be large or run the other way.
% is scaled to controls: 0 for no effect and ±100 for the full control effect; potency is read from the fitted curve at half-maximal effect.

In the experiment the target is Lysine-specific demethylase 4A (Homo sapiens) (UniProt O75164). Kind of experiment: qHTS Assay for Inhibitors of JMJD2A-Tudor Domain. Also: nearly all actives have a fitted effect of over 50% in size. The following applies: AlphaScreen JMJD2A-Tudor / H3K4me3 peptide binding; series mostly up to 114 µM; activity change, negative = inhibition: at the top concentration. The source says: JMJD2A is a jumonji-domain-containing lysine demethylase that uses Fe(II) together with 2-OG to effect oxidative demethylation of histones. Methylation is one of many […] modification that affect epigenetic transcription. […] It is proposed that the functions of JmjD2A binding to the histones, is to maintain marks after they are installed and to spread the modifications by […], establishing a self-propagating cycle for rapid methylation over a large area of chromatin. […] Thus, small molecule targeting of the JMJD2A-tudor domain interaction with its target methylhistone mark is expected to enable sophisticated experiments probing the fine regulatory pathways leading to selective demethylation of a given methyllysine locus based on the methylation state of adjacent histone marks. A quantitative high throughput AlphaScreen has been developed to identify small molecule inhibitors based on a protocol published by NCGC and SGC [4].
Lysine-specific demethylase 4A (Homo sapiens), sequence (O75164 whole entry, looked up, the tested form may be a part): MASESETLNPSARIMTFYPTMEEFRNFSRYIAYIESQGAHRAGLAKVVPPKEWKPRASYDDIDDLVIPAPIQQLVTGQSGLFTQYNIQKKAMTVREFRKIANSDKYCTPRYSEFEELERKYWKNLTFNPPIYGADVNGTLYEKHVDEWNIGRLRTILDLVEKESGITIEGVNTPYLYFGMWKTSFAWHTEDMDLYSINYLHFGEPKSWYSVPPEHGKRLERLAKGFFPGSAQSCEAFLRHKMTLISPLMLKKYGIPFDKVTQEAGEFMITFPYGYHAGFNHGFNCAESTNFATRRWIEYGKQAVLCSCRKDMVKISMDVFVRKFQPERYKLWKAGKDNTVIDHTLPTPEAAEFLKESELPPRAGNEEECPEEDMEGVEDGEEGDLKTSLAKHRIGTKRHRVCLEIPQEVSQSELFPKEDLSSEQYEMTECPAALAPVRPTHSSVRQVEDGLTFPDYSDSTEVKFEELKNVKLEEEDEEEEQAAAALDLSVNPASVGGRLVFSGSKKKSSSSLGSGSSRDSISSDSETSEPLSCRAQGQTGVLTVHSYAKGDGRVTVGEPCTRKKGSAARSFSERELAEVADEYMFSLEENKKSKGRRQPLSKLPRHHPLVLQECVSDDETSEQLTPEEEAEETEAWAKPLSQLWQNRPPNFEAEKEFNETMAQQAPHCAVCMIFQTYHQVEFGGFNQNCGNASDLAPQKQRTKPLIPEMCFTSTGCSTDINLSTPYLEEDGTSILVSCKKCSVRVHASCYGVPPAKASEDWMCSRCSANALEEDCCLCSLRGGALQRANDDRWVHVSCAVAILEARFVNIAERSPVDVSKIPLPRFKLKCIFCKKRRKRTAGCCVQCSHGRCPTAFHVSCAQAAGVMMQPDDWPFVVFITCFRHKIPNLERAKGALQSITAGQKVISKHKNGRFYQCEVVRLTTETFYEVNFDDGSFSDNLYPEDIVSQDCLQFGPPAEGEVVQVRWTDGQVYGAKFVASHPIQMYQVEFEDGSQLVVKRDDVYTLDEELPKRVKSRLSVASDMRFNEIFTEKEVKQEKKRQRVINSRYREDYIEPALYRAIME
Although AlphaScreen has significant advantages with its utility in a variety of epigenetic target assays, the primary screening data provided in this deposition should be used with caution due to the prevalence of screening artifacts. The top compound concentration tested was high (>100uM) in this assay, which increases number of actives and potential artifacts. An AlphaScreen counterscreen is highly recommended to be run against any putative actives to eliminate non-specific artifacts. Alternatively, one can use other AlphaScreen assays in PubChem to filter out promiscuous hits.
[1] Lee, J. et al. Distinct binding modes specify the recognition of methylated histone H3K4 and H4K20 by JMJD2A-tudor. Nat Struct Mol Biol. 15(1); 109-11. 2008. PMID: 18084306
[2] Yasgar, et al. Compound Management for Quantitative High-Throughput Screening. JALA. 2008 Apr;13(2):79-89. PMID: 18496600
[3] Inglese, et al. Quantitative high-throughput screening: a titration-based approach that efficiently identifies biological activities in large chemical libraries. Proc Natl Acad Sci. 1;103(31):11473-8. 2006. PMID: 16864780
[4] Quinn et al. A homogeneous method for investigation of methyl-dependent protein-protein interactions in epigenetics. Nucleic Acids Res., 38(2):e11. 2010. PMID: […]
[5] Baell,Holloway. New substructure filters for removal of pan assay interference compounds (PAINS) from screening libraries and for their exclusion in bioassays. J Med Chem. 53(7):2719-40. 2010. PMID: 20131845
NIH Molecular Libraries Probe Production Network [MLPCN]
NIH Chemical Genomics Center [NCGC]
Structural Genomics Consortium (SGC)
To each well of a 1,536w plate, 2ul of JMJD2A-Tudor (final 100nM) and 1ul biotinylated histone peptide methylated at Lys4 [b-H3(1-18)K4me3] (final 50nM) were added in 1x PBS buffer, pH 7.4, containing 0.01% Tween-20, using a nanoliter dispenser. Formation of a protein-peptide complex proceeded at room temperature for 30 min. A Kalypsys pin-tool transferred 23nl of library compound solution in DMSO to each well. Following a 30 min incubation of the protein-peptide complex with compounds at room temperature, a mixture of 40 µg/mL each streptavidin-coated donor and nickel chelate acceptor AlphaScreen beads (final 10 µg/mL) was added in a 1ul dispense for a final volume of 4ul, followed by a brief centrifugation (1000 rpm, 1 min). Plates were incubated protected from the light for 20 min at room temperature. Microplates were then read on an EnVision multilabel plate reader using the 1,536 plate HTS AlphaScreen aperture (excitation time 80 ms, measurement time 240 ms).
In general terms: Quantitative high-throughput screening tests each substance at several concentrations.
In the case of `O=C(Nc1ccc(N2CCOCC2)cc1)c1ccc2c(c1)OCO2`, the Potency was 20 µM (active).
Consider `O=C(N/N=C/c1cccc(OC(=O)c2ccc([N+](=O)[O-])cc2)c1)c1cccnc1`, for which the “activity change, negative = inhibition” value is -9.12%.
For `CC(/C=N/NC(=O)c1cc(-c2ccc3ccccc3c2)n[nH]1)=C\c1ccco1`, the “activity change, negative = inhibition” value was -32.6%.
Regarding `COc1ccc(CCN2C(=O)CC(N3CCC(C(N)=O)CC3)C2=O)cc1OC` (stereo not given), the “activity change, negative = inhibition” value is -2.49%.
Regarding `Cc1nn(-c2ccccc2)c(Cl)c1/C=N/NC(=O)c1nn(C)cc1[N+](=O)[O-]`, the “activity change, negative = inhibition” value was 15.2%.
Regarding `O=C1CSC(=S)N1/N=C/c1ccc(O)c([N+](=O)[O-])c1`, the Potency is 20 µM (active).
Turning to `COc1cc(F)c(S(=O)(=O)N2CCCN(S(=O)(=O)c3ccc(N)cc3)CC2)c(F)c1`, the “activity change, negative = inhibition” value is -14.3%.
On to `CCN(CC)S(=O)(=O)c1ccc(NC(=O)c2cnc(C)cn2)cc1`, for which the “activity change, negative = inhibition” value is 0.664%.
For `CCc1ccc(Nc2n[n+](-c3ccccc3)c(-c3cccc(Cl)c3Cl)s2)cc1`, the Potency was 56.2 µM (active).
For the molecule `Cc1ccccc1CNC(=O)c1cccc(NC(=O)c2nsc3ccccc23)c1`, the “activity change, negative = inhibition” value was -2.6%.
As for `COc1ccccc1N1CCN(Cc2cc(OC)c3c(c2)OCO3)CC1`, the “activity change, negative = inhibition” value was -27.9%.
For `COc1cc(/C=C2\C(=N)N3N=C(CC(=O)N4CCOCC4)SC3=NC2=O)cc(OC)c1OC`, the “activity change, negative = inhibition” value was -13%.
As for `CCOc1ccc(C2c3[nH]c4ccccc4c3CCN2Cc2cccn2-c2ncccn2)cc1` (stereo not given), the Potency is 44.7 µM (active).
Regarding `O=C(Nc1cccc(Cl)c1N1CCOCC1)c1ccc2c(c1)OCCO2`, the “activity change, negative = inhibition” value is -11.1%.
Consider `CCOc1ccc2nc(N3CCCC(C(=O)Nc4cc(C)ccc4C)C3)sc2c1` (stereo not given), for which the “activity change, negative = inhibition” value was -27.6%.
The same measure, in the same setting: under `CCCC12CN3CC(C)(CN(C1)C3c1ccccc1Cl)C2=O` (stereo not given) stands 2.75%; under `COc1cccc2c1cc1c(=O)n(CC(=O)N3CCN(c4ccccc4)CC3)nc(C)n12`, -14.5%.
Regarding `O=[N+]([O-])c1ccccc1/C=N/n1c(COc2ccccc2)n[nH]c1=S`, the Potency was 50.1 µM (active).
Turning to `O=C(Nc1ccc2c(c1)OCO2)c1cc(-c2cccc(Cl)c2)on1`, the “activity change, negative = inhibition” value is -10.6%.
With `Cc1ccc(OCc2nnc(SC3CCc4ccccc4C3=O)n2C)cc1` (stereo not given), the Potency was 28.2 µM (active).
Turning to `Cc1ccc(-n2c(C)cc(C(=O)CN3C(=O)C(=O)N(C4CCCC4)C3=O)c2C)cc1`, the Potency was 31.6 µM (active).
As for `COc1cc(C(=O)CCc2ccc3c(c2)OCO3)cc(OC)c1OC`, the “activity change, negative = inhibition” value was -1.38%.
For `O=C(OCCN1CCOCC1)C1(c2ccccc2)CCCCC1`, the “activity change, negative = inhibition” value is -1.44%.
Take `COc1ccc(-n2c(=O)c3sc4ccccc4c3n(CC(=O)Nc3cccc(C)c3)c2=O)cc1`: the “activity change, negative = inhibition” value is -7.95%.
On the same count and under the same terms, with `Cc1n[nH]c(=O)n1-c1ccc(Oc2ccccc2)cc1` the figure was -11%.
With `CCOc1ccc(NC(=O)CCC(=O)N2CC(C)Oc3ccc(C)cc32)cc1` (stereo not given), the “activity change, negative = inhibition” value was -2.32%.
Consider `Cc1ccc(NC(=O)CSc2nc3c([nH]c4ccccc43)c(=O)n2-c2ccccc2)cc1Cl`, for which the “activity change, negative = inhibition” value is -10%.
As for `Cc1ccc(-n2c(SCC(=O)Nc3cccc(F)c3)nc3c(oc4ccccc43)c2=O)cc1C`, the “activity change, negative = inhibition” value is -10.9%.
Regarding `CC(=O)N1CCN(c2ccc(NCc3ccc(C(C)C)cc3)cc2)CC1`, the Potency was 44.7 µM (active).
Consider `CCSc1ncc(Cl)c(C(=O)Nc2c(C(=O)c3ccccc3)oc3ccccc23)n1`, for which the “activity change, negative = inhibition” value was -25%.
The same measure, in the same setting: under `Cc1ccccc1NC(=S)N(CCCN1CCOCC1)Cc1cccs1` stands -11.6%; under `COc1cccc(-n2c(=O)c3c(C)c(C(=O)N(C)C)sc3n(Cc3cccc(C)c3)c2=O)c1`, -16.7%.
With `CCn1c(-c2ccoc2C)n[nH]c1=S`, the Potency was 10 µM (active).
In the case of `Cc1ccc(CSc2nnc(-c3cnccn3)n2C)cc1`, the “activity change, negative = inhibition” value was -8.62%.
On to `CN(C)C(=O)c1nc2ccc(Cl)cn2c1CN1CCN(c2ncccn2)CC1`, for which the “activity change, negative = inhibition” value was -8.97%.
For the molecule `Cc1cc(=O)c2cc(C(=O)Nc3cccc(C)c3C)ccc2[nH]1`, the “activity change, negative = inhibition” value is -3.31%.
In the case of `COc1ccccc1N1CCN(/N=C/c2ccc(O)cc2O)CC1`, the “activity change, negative = inhibition” value is -20.3%.
The same measure, in the same setting: under `Cc1cccc(N2CCN(C(=O)c3oc(=O)c4ccccc4c3-c3ccccc3)CC2)c1C` stands -28%.
Still for that read-out and setting: with `Cc1ccc(C)c(S(=O)(=O)c2nnn3c2nc(N2CCOCC2)c2sccc23)c1` the figure was 4.4%; with `N#CN1CCC(NS(=O)(=O)c2cccc(F)c2)C1` (stereo not given), -4.11%.
With `Cc1ccccc1NC(=O)Cn1c(=O)n(CCCCC(=O)NCc2ccccc2Cl)c(=O)c2ccccc21`, the “activity change, negative = inhibition” value was -7.85%.
Turning to `COc1ccccc1-c1nc(C(F)(F)F)c(OC)o1`, the activity change, negative = inhibition was -7.87% [at 57.1 µM].
Take `COc1ccccc1OCC(=O)OCc1cc(-c2ccco2)on1`: the “activity change, negative = inhibition” value was -15.5%.
On to `COc1ccccc1CNc1nccn(-c2ccc(F)cc2)c1=O`, for which the “activity change, negative = inhibition” value was -23.1%.
For `COc1ccccc1NC(=O)CSc1oc(-c2ccco2)nc1S(=O)(=O)c1ccc(Br)cc1`, the “activity change, negative = inhibition” value is -23.2%.
For the molecule `CCCSc1ncccc1C(=O)O`, the “activity change, negative = inhibition” value was -11%.
Regarding `O=C(CNC(=O)c1ccc(Cl)c(C(F)(F)F)c1)OC(C(=O)Nc1cc(C(F)(F)F)ccc1Cl)c1ccccc1` (stereo not given), the “activity change, negative = inhibition” value was -21.2%.
Take `CC1CCCCC1NC(=O)CSc1nnc(-c2ccncc2)n1CCCN(C)C` (stereo not given): the Potency was 3.55 µM (active).
In the case of `CC(=O)c1ccc(NC(=O)COc2ccccc2-c2nc(-c3ccccc3)no2)cc1`, the “activity change, negative = inhibition” value was -25.5%.
As to `COc1cc(/C=C2/SC(=S)N(Cc3ccccc3)C2=O)cc(OC)c1O`, the Potency was 3.55 µM (active).
